Measurements from the OligoGym collection.

Molecular target: AKT3
Experiment: pooled miR-30 sensor sort-seq; sequence = guide strand
Conditions: shRNA
Further: reference of the scale not given here.

Sequence	sensor-assay potency score (higher = more potent)
TTATCTTCTAACACCTCTGGTG	-0.243
TTTAAAAGGAGGTACAAGCTTT	-0.528
TATCTTCTAACACCTCTGGTGC	-0.701
TATTGTAATAGTCTGAGCTGTA	0.29
TTATTGTAATAGTCTGAGCTGT	-0.326
TAGTCCACTGGAGACATCTGAT	-0.68
TAGTCTGAGCTGTAAATTCTTC	-1.06
TTGTCTTTCTTTTATGATGGGT	-0.0312
TTATCATATACATCTTGCCAGT	-1.09
TATAACAGTAGTCCACTGGAGA	-0.667
TTTATCATATACATCTTGCCAG	0.12
TTGTAGAAAGGTAACCTCCCAC	-0.166

Molecular target: ALAD
Experiment: as above
Conditions: shRNA

Sequence	sensor-assay potency score (higher = more potent)
TACCACCTGACATCCTGCCTTG	-0.254
TGGATTGCCTCAATAGCTGGGG	-0.361
TCGTCCTTGGGAACTCTGCTGG	-1.05
TTTGGTTTTCACTTGTCTGAGG	-0.0275
TAGGCTGTATGTCATCAGGAAC	-1.11
TCCTTGGGAACTCTGCTGGGGA	-1.34
